Reference: PubChem BioAssay AID624273 (Broad Institute, 2012)
The campaign covered roughly 1,000 compounds. About 230 (23%) were called active. Not shown: some 1% with an inconclusive outcome. How the calls were made is not given here. Some of the results follow. Entries with a potency or affinity are not part of this list.

molecular target: Long-chain-fatty-acid--AMP ligase FadD28 (Mycobacterium tuberculosis (strain ATCC 25618 / H37Rv)) (UniProt P9WQ59); assay: inhibitors of FadD28 bisubstrate probe binding, dose response, biochemical, fluorescence polarization, cherry-pick (AID 624273); details: series mostly up to 50 µM
Sequence (P9WQ59 whole entry, looked up): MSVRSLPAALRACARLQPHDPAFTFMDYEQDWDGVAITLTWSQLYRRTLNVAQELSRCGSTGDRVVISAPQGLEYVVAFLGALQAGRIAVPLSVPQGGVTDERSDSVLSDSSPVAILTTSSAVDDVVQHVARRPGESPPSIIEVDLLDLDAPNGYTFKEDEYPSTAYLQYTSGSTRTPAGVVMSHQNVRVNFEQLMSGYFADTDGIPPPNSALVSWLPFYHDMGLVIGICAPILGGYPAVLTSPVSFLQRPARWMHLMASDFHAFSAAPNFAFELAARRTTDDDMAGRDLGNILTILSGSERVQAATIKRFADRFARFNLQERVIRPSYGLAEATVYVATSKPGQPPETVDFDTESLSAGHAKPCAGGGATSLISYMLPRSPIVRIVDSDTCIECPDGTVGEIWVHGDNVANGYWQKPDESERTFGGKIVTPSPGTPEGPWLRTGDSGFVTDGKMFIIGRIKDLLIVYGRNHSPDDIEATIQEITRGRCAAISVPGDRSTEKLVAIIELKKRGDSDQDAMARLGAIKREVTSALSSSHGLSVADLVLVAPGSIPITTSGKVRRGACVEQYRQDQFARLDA

Row | Structure (SMILES) | outcome
1 | O=C(C(=O)N1CCCCCC1)c1c[nH]c2ccccc12 | inactive
2 | Nc1cc(OC(=O)c2ccc(F)cc2)nn1S(=O)(=O)c1ccccc1 | inactive
3 | COc1ccc(C2C(C#N)=C(N)N(c3ccccc3)C3=C2C(=O)CCC3)cc1Cn1cc([N+](=O)[O-])cn1 (stereo not drawn) | inactive
4 | COc1cc(/C=C2\SC(=S)N(NC(=O)c3ccccc3O)C2=O)ccc1O | inactive
5 | Cc1ccn2c(CNCCn3cccn3)c(C(=O)N3CCCCCC3)nc2c1 | inactive
6 | COc1cc2cncc(Cc3ccc(Cl)cc3)c2cc1OC | inactive
7 | CC1(C)CC(=O)C(C(c2ccncc2)C2C(=O)CC(C)(C)CC2=O)C(=O)C1 | inactive
8 | CN1CCN(CCCN2c3ccccc3Sc3ccc(Cl)cc32)CC1 | inactive
9 | O=C(CSc1nncn1-c1cccnc1)N1CCOCC1 | inactive
10 | CN(Cc1cccc([N+](=O)[O-])c1)Cc1cccc2ccccc12 | inactive
11 | CC(=O)NNC(=S)Nc1cccc(F)c1 | inactive
12 | Cc1cccc(NC(=O)NNC(=O)c2ccc3ccccc3c2O)c1 | inactive
13 | Cc1ccc(SCCN2CCN(C)CC2)cc1 | inactive
14 | Cn1ncnc2c(=O)n(C)c(=O)nc1-2 | inactive
15 | CN(C)c1cccc(NC(=O)c2ccco2)c1 | inactive
16 | COc1ccccc1NC(=O)c1ccc2c(c1)C(=O)N(c1ccccc1OC)C2=O | inactive
17 | COCCCN1CN(S(=O)(=O)c2ccc(Cl)cc2)c2nc3ccccc3nc21 | inactive
18 | CC1CCCC(C)N1CCCNC(=O)c1ccc2nc(N3CCOCC3)sc2c1 (stereo not drawn) | inactive
19 | O=C(Nc1nc2ccc(SC(F)F)cc2s1)c1ccc(NS(=O)(=O)c2ccc(F)c(F)c2)cc1 | inactive
20 | COc1ccc(OC)c(NC(=O)c2ccc(NC(C)=O)cc2)c1 | inactive
21 | COc1ccc(C(=O)NNC(=O)C(=O)NCc2ccccc2)cc1 | inactive
22 | Cc1ccc(C)c(C(=O)C(C)OC(=O)c2cccn2C)c1 (stereo not drawn) | inactive
23 | O=C(CN1C(=O)c2ccccc2C1=O)N(CCO)Cc1ccccc1 | inactive

Row | Structure (SMILES) | outcome
24 | CCCc1nc(N)c(C#N)c(-c2ccco2)c1CC | inactive
25 | O=C(COC(=O)c1cccs1)Nc1cccc(S(=O)(=O)N2CCOCC2)c1 | inactive
26 | COc1ccc(S(=O)(=O)N2CCCCCC2)cc1C(=O)NCc1cccs1 | inactive
27 | CCOC1=C(C#N)CC2(CC1)c1ccccc1-c1ccccc12 | inactive
28 | Cc1ccc(C)n1C(CC(=O)O)c1ccc(C#N)cc1 (stereo not drawn) | inactive
29 | O=C1C2CC=CCC2C(=O)N1c1ccc(NCCc2ccc(O)cc2)c([N+](=O)[O-])c1 (stereo not drawn) | inactive
30 | C=CCOc1cccc(C2C(C(=O)c3ccc(C)o3)=C(O)C(=O)N2CCCn2ccnc2)c1 (stereo not drawn) | inactive
31 | O=C(O)c1cc(N/N=C/c2c[nH]c3ccccc23)ccc1Cl | inactive
32 | O=C(O)c1ccc(N/N=C/C2=Cc3ccccc3OC2)cc1 | inactive
33 | CC(=O)Nc1sc(N/N=C\c2ccccc2)nc1-c1cccs1 | inactive
34 | COc1cc(C(C)=O)ccc1OC(=O)N(C)c1ccccc1 | inactive
35 | CN1CCCC(C(=O)c2ccc(-c3ccccc3)cc2)C1 (stereo not drawn) | inactive
36 | COc1ccc(Cl)cc1NC(=S)N(Cc1ccc(C(=O)O)cc1)Cc1ccc(OC)c(OC)c1 | inactive
37 | Cc1ccc(S(=O)(=O)N2CCN(C(=O)COC(=O)Cc3cccc(C(F)(F)F)c3)CC2)c(C)c1 | inactive
38 | Cc1c(N=Cc2c(O)n(CCc3ccc(F)cc3)c(=O)[nH]c2=O)c(=O)n(-c2ccccc2)n1C | inactive
39 | Cc1ccc(C)c(C(O)c2ncc(-c3ccccc3F)[nH]2)c1 (stereo not drawn) | inactive
40 | CC1=C(C(=O)OCc2ccccc2)C(c2ccccc2Cl)NC(=O)N1C (stereo not drawn) | inactive
41 | OC1(c2ccccc2)c2ccccc2-c2ncccc21 (stereo not drawn) | inactive
42 | COc1ccc(Cn2c(O)c(C=Nc3ccccc3C(=O)O)c3ccccc3c2=O)cc1 | inactive
43 | O=C(CNC(=S)N(Cc1ccccc1)Cc1cccnc1)N1CCOCC1 | inactive
44 | CC(C=NNc1ccc([N+](=O)[O-])cn1)=Cc1ccccc1 | inactive
45 | Fc1ccc(-n2cc(-c3ccccc3)c3c(N4CCOCC4)ncnc32)cc1 | inactive
46 | FC(F)(F)c1cccc(NC(=S)N2CCN(c3ccccn3)CC2)c1 | inactive

Row | Structure (SMILES) | outcome
47 | O=C(NNc1ccc(C2CCCCC2)cc1)C(O)(c1ccccc1)c1cccs1 (stereo not drawn) | inactive
48 | O=C(Cc1c(F)cccc1Cl)NC1CCN(Cc2ccccc2)CC1 | inactive
49 | O=C(O)c1[nH]c2ccccc2c1C(c1cccc(O)c1)c1c(C(=O)O)[nH]c2ccccc12 | inactive
50 | Cc1[nH]c2ccccc2c1C(=O)CN1CCSCC1 | inactive
51 | COc1ccc(OC)c(C2CC(=O)Nc3c2c(=O)[nH]c2ncnn32)c1 (stereo not drawn) | inactive
52 | CC(Oc1ccc(Cl)cc1Cl)c1nc(-c2ccc(NC(=O)c3ccco3)cc2)no1 (stereo not drawn) | inactive
53 | O=c1[nH]c(=S)[nH]c(O)c1/C=C1\C=Nc2ccccc21 | inactive
54 | CCOC(=O)C(O)(C1C(=O)CC(C)(C)CC1=O)C(F)(F)F (stereo not drawn) | inactive
55 | O=C1CC(c2cc(F)ccc2F)c2cc3c(cc2N1)CCC3 (stereo not drawn) | inactive
56 | OC1(c2ccc3c(c2)OCO3)CCN(Cc2ccccn2)CC1 | inactive
57 | C[C@@H]1CN([C@H](C)CO)C(=O)c2cc(NC(=O)Nc3ccc(C(F)(F)F)cc3)ccc2O[C@H]1CN(C)C(=O)Nc1ccc(F)cc1 | inactive
58 | CCN(C(=O)CSc1nnc(SC)s1)c1c(N)n(Cc2ccccc2)c(=O)[nH]c1=O | inactive
59 | O=C(CCCCn1c(=O)c2ccccc2n(CC(=O)Nc2ccc(F)cc2)c1=O)NCc1ccco1 | inactive
60 | CCN(CC)S(=O)(=O)c1cc(C(=O)Nc2cc(Cl)ccc2N2CCN(C)CC2)ccc1Cl | inactive
61 | CCCCCCCCCCCCCCCCCCNc1ccn(C2OC(COP(=O)(O)OCC3OC(n4cc(F)c(=O)[nH]c4=O)CC3O)C(O)C2O)c(=O)n1 (stereo not drawn) | inactive
62 | S=C(Nc1ccccc1)N1CCN(c2ccc(N3CCOCC3)nn2)CC1 | inactive
63 | COc1ccccc1CN1CCN(C(=O)c2ccco2)CC1 | inactive
64 | N#CC1(NC(=O)COC(=O)C2=COCCO2)CCCCC1 | inactive
65 | Cc1ccccc1-c1cc(C(=O)N2CCCC2)c2ccccc2n1 | inactive
66 | COc1cc(/C=C2\C(=O)ON=C2c2ccccc2)cc(Br)c1O | inactive
67 | CC(=O)Nc1cnc(-c2ccc(O)cc2C)cn1 | inactive
68 | CCOc1ccc(CNC(=O)CCc2cn(C)c3ccccc23)cc1OC | inactive
